HCMV antiviral = qHTS Assay for inhibitors of the human cytomegalovirus (HCMV) | HFF cells, HCMV-luciferase reporter, 72 h; stronger effect = lower value | activity change, negative = inhibition, % at 57.5 µM | 410,000 tested, 4.5% active | AID 1259415, 2018; in the data active means activity change below about -60%; inconclusive means no clear call, values can overlap the other calls; inactive means above about -39%; further: on the % scale 0 is the no-effect control and ±100 the full control effect
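After 16 h attachment at 37C, HFF cells received test compound and HCMV-luciferase (1 PFU/cell); reporter luminescence read 72 h later, data normalized against buffer-only and known inhibitor Salinomycin.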
HCV inh = qHTS Assay for Inhibitors of Hepatitis C Virus (HCV); Huh7.5.1 HCVcc-Cre infection, luciferase reporter, 44 h; Potency, µM (series often up to 41.8 µM), for inactives: at the highest dose activity change, negative = inhibition, actives largely listed as inhibitors; 340,000 tested, 3.4% active; further: potency means the concentration at half of the fitted maximal effect; on the % scale 0 is the no-effect control and ±100 the full control effect
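Seed cells (1,000/well) for 4 h; treat with compound and infect with HCVcc-Cre, moi about 0.5. Incubate 44 h, then detect luciferase activity.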
SARS PLpro yeast = qHTS of Yeast-based Assay for SARS-CoV PLP | AID 485353, 2010 | S. cerevisiae expressing SARS-CoV PLpro, growth rescue | Potency, µM (doses to about 32.9 µM), without a hit: at the top dose activity, positive = growth rescue, most hits filed as activators | 330,000 tested, 0.19% active; calls by dose curve; further: potency means the concentration at half of the fitted maximal effect; 0% is about no effect; nearly all actives have a fitted effect of over 55% in size
Sm TGR inh = qHTS Assay for the Inhibitors of Schistosoma Mansoni Peroxiredoxins; 360,000 tested, 3% active; Schistosoma mansoni thioredoxin glutathione reductase (TGR), Q962Y6; Potency, µM (top dose mostly 114 µM), for the others: top-dose activity change, negative = inhibition, usual class: inhibitors; AID 485364, 2010; purified TGR, DTNB reduction, TNB absorbance 405 nm; further: potency means the concentration at half of the fitted maximal effect; on the % scale 0 is the no-effect control and ±100 the full control effect; nearly all actives have a fitted effect of over 60% in size
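First, TGR (20 nM dispensed) and NADPH were mixed with compound. Second, a 15 min room-temperature incubation followed. Third, further NADPH and then DTNB were added to start the reaction. Finally, TNB absorbance was monitored kinetically.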
Pf growth 96h = Primary qHTS for delayed death inhibitors of the malarial parasite plastid, 96 hour incubation; P. falciparum luciferase reporter growth, 96 h; Potency, µM (titrated, usually from 28.7 µM), for inactives: top-dose activity change, negative = inhibition, usual class: inhibitors; 320,000 tested, 6.9% active; AID 504834, 2011; further: potency means the concentration at half of the fitted maximal effect; on the % scale 0 is the no-effect control and ±100 the full control effect
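Compounds incubated with erythrocytes infected by luciferase-expressing P. falciparum (2% hematocrit, 0.05% parasitemia final) for 96 hours, 37 C in 5% CO2. Growth inhibition scored as decreased luciferase luminescence.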
Pf growth 48h = Primary qHTS for delayed death inhibitors of the malarial parasite plastid, 48 hour incubation; P. falciparum luciferase growth in erythrocytes, 48 h; Potency, µM (series often up to 28.7 µM), for the others: at the top dose activity change, negative = inhibition, actives largely listed as inhibitors; 310,000 tested, 5.9% active; further: potency means the concentration at half of the fitted maximal effect; on the % scale 0 is the no-effect control and ±100 the full control effect
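In quantitative HTS format, infected erythrocytes bearing luciferase-reporter parasites were treated for a single generation at 37 C. Luminescence after adding detection reagent served as the growth measure.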
The depositor's hits bear a star; ? = inconclusive; . = no result given. Sampled rows, rich in hits. Any-hit rate of the full collection: about 15%. Unless noted, the call rests on the fitted dose curve; in most records, active means well fitted curve in the direction sought with a large enough effect; inconclusive means small, poorly fitted or top-dose-only effect, or another doubt; inactive means no such curve, though single readings can be large; an effect the other way counts as inactive or inconclusive.

SMILES	HCMV antiviral	HCV inh	SARS PLpro yeast	Sm TGR inh	Pf growth 96h	Pf growth 48h
CCN(c1ccccc1)S(=O)(=O)c1ccc(OC)c(NC(=O)Cc2ccccc2OC)c1	-17	10µM*	-6%	-4%	13µM*	12µM*
CCn1c(CCC(=O)Nc2cc(F)ccc2C)nc2cc(S(=O)(=O)N(C)C)ccc21	-9	?	8%	-5%	-3%	?
Cc1ccc(-n2c(=O)c3c4c(sc3n(Cc3ccccc3C)c2=O)CCC4)cc1C	8	.	.	8%	.	.
Cc1ccc(Cn2c(N3CCCCCC3)nc3c2c(=O)[nH]c(=O)n3C)cc1	-11	-21%	0%	2%	.	4.1µM*
S=C(NCCCc1ccccc1)NCc1ccccc1	-83*	-14%	10%	4%	-13%	-24%
Cc1cccc(OC(=O)CSc2nnc(-c3cccs3)o2)c1C	15	.	.	1%	.	.
COc1ccccc1CCNC(=O)Cc1c(C)c2c(O)cc(C)cc2oc1=O	-7	.	.	-1%	.	.
Cc1cc(SCC(=O)NCc2ccccc2Cl)nc(=O)[nH]1	3	.	.	4%	.	.
CCOC(=O)c1sc(NC(=O)CN2C(=O)NC3(CC(C)CC(C)(C)C3)C2=O)cc1C (centres undefined)	-11	11µM*	0%	7%	3.7µM*	2.6µM*
CCn1c(N2CCN(CC(=O)c3c(C)n(C)c4ccccc34)CC2)nc2c1c(=O)[nH]c(=O)n2C	-8	-22%	-14%	-3%	1.3µM*	.
CC(C)N(C(=O)[C@H]1CC(CC(=O)NCc2cccc(C(F)(F)F)c2)C(=O)N2CCc3c([nH]c4ccccc34)[C@]12C)C(C)C (some centres undefined)	14	10µM*	-1%	.	.	.
Cc1ccc(-c2noc(CCCC(=O)Nc3cccnc3)n2)cc1	-63*	-57%	-12%	-7%	?	?
CN1C(C)(C)CC(O)(C(=O)O)CC1(C)C	9	.	.	.	.	.
CCOC(=O)Cn1nc(N2CCN(c3ccc(F)cc3)CC2)ccc1=O	-8	.	.	6%	.	.
COc1ccccc1/C=C/CN1CCN(Cc2ccc(F)cc2)C(CCO)C1 (centres undefined)	14	1%	0%	-16%	?	?
O=C(CC1SC(N2CCOCC2)=NC1=O)Nc1ccc(Cl)c(C(F)(F)F)c1 (centres undefined)	0	-14%	-4%	.	.	.
CC(=O)O[C@H]1C(=O)[C@@]2(C)C([C@H](OC(=O)c3ccccc3)[C@]3(O)C[C@H](OC(=O)[C@H](O)[C@@H](NC(=O)Cc4ccccc4)c4ccccc4)C(C)=C1C3(C)C)[C@]1(OC(C)=O)CO[C@@H]1C[C@@H]2O (some centres undefined)	-32	?	7%	5%	0.74µM*	3.7µM*
c1cncc(Nc2nc(-c3cccnc3)cs2)c1	-6	?	19%	0%	.	0%
COCCNC(=O)CC(c1ccccc1)c1ccccc1	-5	16%	-6%	-5%	9.3µM*	.
CCCOc1ccc(C(=O)C(CN2CCOCC2)c2ccccc2)cc1 (centres undefined)	-104*	?	-58%	-1%	-20%	?
CCN(CC)S(=O)(=O)c1ccc(NC(=O)CC(NC(C)=O)c2ccccc2)cc1 (centres undefined)	-81*	14%	6%	-2%	.	-20%
COc1ccccc1Cc1noc(-c2cc(Cl)ccc2OC)n1	-38	7.1µM*	0%	9%	.	?
Cc1cc(C)n(-c2nc3c(c(=O)[nH]c(=O)n3C)n2Cc2ccccc2)n1	27	2µM*	1%	0%	0%	17%
Cc1cccc(NC(=O)CSc2ccc(-c3ccco3)nn2)c1C	-14	?	9%	2%	?	-5%

High-throughput results from PubChem BioAssay.
